In all, about 25,000 sequences were measured (“ln(normalized median fluorescence intensity)”: median about 9.3, highest 2% from about 10 on). For the sample, the highest values were picked, then their nearest neighbours and some sequences at random.

The test system of the assay is PF3D7_0420300 AP2 domain 1 (GST-tagged). The experiment in a line: gcPBM binding intensity (ln(normalized median fluorescence intensity)); higher = stronger DNA binding. Summed up: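 Using an Agilent 4 × 180k array, primer-extended double-stranded 36-bp intergenic genomic probes and negative controls were exposed for 1 h to GST-fused P. falciparum DNA-binding domains expressed in E. coli. Binding was carried out in 1× PBS with 1% milk, 0.2 mg/ml BSA, 0.5% salmon testes DNA and 0.03% Triton X-100, and protein was detected with Alexa488 anti-GST antibody and a 488 nm scan. Binding intensity is the highest Masliner-normalised natural-log median intensity across replicate spots of either probe orientation.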
“AATAGAGTTGAATGCACACATACAAATTTTTAGTTT [CACACA_site3564]”: the “gcPBM binding intensity (ln)” value was 9.33. The figure for “CACATACAGACATACACACACATATAGATTAATATA [CACACA_site6399]” is 9.93; for “ATAAATAAAAAACACACACACACACCCAAAAAAAAA [CACACA_site2624]” it is 10.1. Next, “GAACGAAACTTTCTTACACACATTGAAATTTTTTTC [CACACA_site1779]”: 9.62; “AAGTAAAAAAATAGCACACACACAAAAACACCCACA [CACACA_site1291]”: 10; “AGCCATTAATTCTCTACACACCTTTATGTTATTTAG [CACACA_site3635]”: 9.71.

In the case of “AAATATAAATGGTAATACACATACACACACACATAC [XGTACX_negctrl_site459]”, the “gcPBM binding intensity (ln)” value turned out to be 10.2. In the case of “TAAAAAAGAACAGAAACACACAAATAAAATAAAATT [CACACA_site1758]”, the “gcPBM binding intensity (ln)” value stood at 10. Take “TTAATTATAATTATATGTACGAACTTTTTTTTTTTT [XGTACX_site6586]”: the “gcPBM binding intensity (ln)” value is 9.14. The figure for “AAAAAAAAAAAAAAAAAAAAATTTCAATTATATTGA [GTGCAC_negctrl_site642]” is 8.91.

Regarding “TACAATATAAAATACACACACACAAACATATATTTA [CACACA_site5941]”, the “gcPBM binding intensity (ln)” value stood at 10.2. Regarding “AAAAGAAAAAGAAAAACACACATAAATATAAATATA [CACACA_site1879]”, the “gcPBM binding intensity (ln)” value turned out to be 9.59. Next, TAAAAATATATATGATTGCACTTAGGACAATATATA: 9.14; “TTGGTTATACAACACATGCACACGTAAATAAATATT [CACACA_site3841]”: 9.38; TATATAAATTAACCAGTGCATTATTTGGAAATTATT: 9.31.

On to “TAAAACAATACTTTGTGCTTCTCTGGTTTTTTTTTT [GTGCAC_negctrl_site284]”, for which the “gcPBM binding intensity (ln)” value turned out to be 9.26. For the sequence “AAAAAAAAAAAATATATATATATATATATATATATA [CACACA_negctrl_site1606]”, the “gcPBM binding intensity (ln)” value amounted to 9.3. The figure for “AAAAAAAATTTTAATTGTACAAAAAAAAAAAATATA [XGTACX_site2259]” is 8.91; for “AACACGCGCAGACACACACACACACCCACATATATA [CACACA_site2205]” it is 10.2.

Turning to “TAAAAAAAAAAAAATACACACACACCGATATATATA [CACACA_site8498]”, the “gcPBM binding intensity (ln)” value turned out to be 10.2. The figure for “ACAAATAAAAATATTACACACACTATTATATTGATA [CACACA_site1494]” is 9.86; for “TGATGATATAAAAACACACACATATAATATAATACT [CACACA_site1208]” it is 10. Next, “AATGTGTATATATATACACACACATATATATATTTT [CACACA_site8596]”: 9.75; “TTATTTTTTAAAAGTAGTACAAATTTTTATAGAAAA [XGTACX_site7407]”: 8.46. Next, “TATAAGAATAAAAAGGGTACATAAAATAATAATATA [XGTACX_site2355]”: 9.55. In the case of “TATTTTATTTTTTTATGTACACAAAAAAAAAAAAAA [XGTACX_site945]”, the “gcPBM binding intensity (ln)” value came out at 8.63.

Regarding “TATTTTAATTATAAATTTAAAAAAAAAAAGAAAAAA [CACACA_negctrl_site1674]”, the “gcPBM binding intensity (ln)” value came out at 9.01. Next, “TTTATTAAGAAACACACACACACACCCAAAATAAAA [CACACA_site242]”: 10. For “TAAATATATAAATACACACACACCAAAGCAATAGAT [CACACA_site5605]”, the “gcPBM binding intensity (ln)” value worked out at 10.2. Next, “ATATATATATATCACGCACACACGAATTTTAAATAT [CACACA_site3131]”: 9.65; “ATATATTATTTCTAGTGTACATACCCATATATAATA [XGTACX_site8902]”: 9.46; “ATACTAACATTTTTTTGTACATATAACTATAAAATA [XGTACX_site1033]”: 9.16. Next, “TGACATAATGTGTGTAGTACATATATCGTTATTTGA [XGTACX_site5152]”: 9.46; “AACCACATACATATAACACACATATACAATATATAT [CACACA_site8607]”: 9.65. Next, “ATATATATAAAACACACACACACATGTTTTAAAACT [CACACA_site78]”: 10.2. For the sequence “ATATTATTGTAGAAATGTACATATATATATATATAT [XGTACX_site1882]”, the “gcPBM binding intensity (ln)” value worked out at 9.31.

As to “ATTTTTTTTTTTTTTTTGGGGGGGTATACTTTTAAA [CACACA_negctrl_site1020]”, the “gcPBM binding intensity (ln)” value was found to be 10.8. Next, “GGAGCACCCAGACACACACACACATATATATATATA [CACACA_site336]”: 10.1. Next, “CATATATACGCATACACACACACACCCACACCCACA [CACACA_site1725]”: 10.2; “ATCTTATATTATCACACACACACGCACAAAACAGAA [CACACA_site1463]”: 10.1; “ATAATATATAAACACACACACATATATAAATACATT [CACACA_site4466]”: 10.1. The figure for “AAACAAAAAATATATACACACTAAACATAAAAAAAA [CACACA_site4185]” is 9.83.

As for “CAAGAAAAGAAACACACACACATATATATATATATA [CACACA_site3881]”, the “gcPBM binding intensity (ln)” value was 9.87. The figure for “TAAATAAATACATACACACACATACCTATATTTATA [CACACA_site7466]” is 9.93; for “TATTCATGCATATACACACACATATATATATATTTT [CACACA_site3955]” it is 9.85.

These data come from the supplement of paper PMC11417369.
